A number with no mark means an inactive call. Results filed as inconclusive are left out. Active and inactive are the calls of the source. Calls follow the shape of the dose curve; as a rule, active = well fitted curve in the direction sought with a large enough effect; inconclusive = small, poorly fitted or top-dose-only effect, or another doubt; inactive = no such curve, though single readings can be large; an effect the other way counts as inactive or inconclusive.

The values that follow come from PubChem BioAssay (NCATS).

Experiment [1] concerns the target Glutathione peroxidase 1 (Homo sapiens) (UniProt P07203). As to the kind of experiment: Primary qHTS Assay for Inhibitors of Recombinant Selenoprotein Glutathione Peroxidase 1 (GPX1) (AID 1845191). Also: nearly all actives have a fitted effect of over 65% in size. As to activity, negative = inhibition: % is scaled to controls: 0 for no effect and ±100 for the full control effect. Summed up:
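GPX1 10 nM, GR 100 nM, GSH 1 mM, NADPH 0.5 mM, CHP 0.5 mM (final). 30-min cpd preincubation, RT. Ex340/Em450 read t=0, t=15 min.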
(qHTS replaces the single test concentration by a dilution series.)

For experiment [2], the target named is Phospholipid hydroperoxide glutathione peroxidase GPX4 (Homo sapiens) (UniProt P36969). Briefly: Primary qHTS Assay for Inhibitors of Recombinant Selenoprotein Glutathione Peroxidase 4 (GPX4) (AID 1845192). Also: nearly all actives have a fitted effect of over 65% in size. As to activity change, negative = inhibition: series mostly up to about 50 µM; % is scaled to controls: 0 for no effect and ±100 for the full control effect. The procedure, abridged: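 qHTS, GR-coupled: GPX4 200 nM + cpd 30 min RT → GSH 1 mM, NADPH 0.5 mM, GR 100 nM → CHP 0.5 mM start; fluor 340/450 at t0 and t15 min; no-enzyme wells as control.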
Chain of Phospholipid hydroperoxide glutathione peroxidase GPX4 (Homo sapiens) (P36969 whole entry, looked up): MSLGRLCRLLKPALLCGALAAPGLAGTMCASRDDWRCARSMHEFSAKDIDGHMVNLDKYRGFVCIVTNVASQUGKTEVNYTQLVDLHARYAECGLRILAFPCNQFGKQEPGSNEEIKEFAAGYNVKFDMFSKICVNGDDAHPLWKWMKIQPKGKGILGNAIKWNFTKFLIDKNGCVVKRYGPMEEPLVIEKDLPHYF

The target in experiment [3] is Luciferin 4-monooxygenase (Photinus pyralis) (UniProt P08659). As to the kind of experiment: Primary firefly luciferase (FLuc) qHTS assay for identification of artifact compounds. (AID 1845220). Also: nearly all actives have a fitted effect of over 60% in size.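 As to activity change, negative = inhibition: series mostly up to about 54 µM; plate controls were DMSO vehicle for no effect and no enzyme for full effect.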 Summed up:
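In this counter-screen for luciferase artifacts, test compounds met substrate (10 uM each luciferin and ATP) before 10 nM enzyme started the reaction. Light output was measured 5 min later.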

A short description of experiment [4]: Primary fluorescence-based thiol-reactive (MSTI) qHTS assay for identification of artifact compounds. (AID 1845221). Also: nearly all actives have a fitted effect of over 65% in size. Also: potency is read from the fitted curve at half-maximal effect.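 As to activity change, negative = thiol reactive: series mostly up to about 54 µM; thiol-reactive compounds lower the probe fluorescence signal.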 Summed up:
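In PBS pH 7.4 with 2% DMSO, each compound met 4 uM MSTI for one hour at ambient temperature, shielded from light, before fluorescence detection.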

Experiment [5] deals with Nanoluciferase (engineered Oplophorus gracilirostris luciferase). Briefly: Primary Nanoluciferase (NLuc) qHTS assay for identification of artifact compounds. (AID 1845222).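 Also: NLuc secreted into diluted conditioned medium of S16 cells; series mostly up to about 54 µM.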 Summed up: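 Using secreted nanoluciferase in S16 culture medium (0.22 um filtered, 1:55 dilution), compounds were preincubated 15 min at RT. Signal was generated with Nano-Glo reagent (1:100) over 5 min.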

Experiment [6] can be described thus: Primary redox qHTS assay for identification of artifact compounds. (AID 1845223).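 Also: 0% = DMSO and 100% = reference compound.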 The procedure, abridged:
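Redox-cycling detection via DTT (250 uM final) oxidation coupled to Amplex Red (25 uM)/HRP (250 mU/mL) in HBSS. 15 min preincubation plus 30 min after DTT, room temperature. Ex/Em 525/598 nm; 4-parameter Hill fit against DMSO and 10 uM DA3003.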

Chain of Glutathione peroxidase 1 (Homo sapiens) (P07203 whole entry, looked up): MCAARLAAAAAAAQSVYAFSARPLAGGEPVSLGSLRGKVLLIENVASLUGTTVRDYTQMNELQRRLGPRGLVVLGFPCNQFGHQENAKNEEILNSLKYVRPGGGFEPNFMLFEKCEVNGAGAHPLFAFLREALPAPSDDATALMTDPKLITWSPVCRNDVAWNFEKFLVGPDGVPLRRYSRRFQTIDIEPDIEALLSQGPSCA

`OC[C@@]1(O)CO[C@H](OC[C@H]2O[C@@H](OC(CCCCc3ccc(O)cc3)CCc3ccc(O)cc3)[C@H](O)[C@@H](O)[C@@H]2O)[C@@H]1O` (stereo partly specified): the Potency entry in experiment [1], in experiment [2], in experiment [3], in experiment [4], in experiment [5] and in experiment [6] was “inactive” in each case.
`Cc1ccccc1-n1nc(-c2c(-c3ccc(F)cc3)nn3c2NC[C@@H](CO)C3)ccc1=O`: the Potency entry in experiment [1], in experiment [2], in experiment [3], in experiment [4], in experiment [5] and in experiment [6] was “inactive” in each case.
In the case of `Fc1ccc(-c2c3cccc(C(F)(F)F)c3nn2Cc2ccc(F)cc2Cl)cc1`, the Potency entry in experiment [1], in experiment [2], in experiment [3], in experiment [4], in experiment [5] and in experiment [6] was “inactive” throughout.
`CC(C)(O)/C=C/C(=O)[C@](C)(O)[C@H]1[C@H](O)C[C@@]2(C)[C@@H]3CC=C4[C@@H](C=C(O[C@@H]5O[C@H](CO)[C@@H](O)[C@H](O)[C@H]5O)C(=O)C4(C)C)[C@]3(C)C(=O)C[C@]12C`: the Potency entry in experiment [1], in experiment [2], in experiment [3], in experiment [4], in experiment [5] and in experiment [6] was “inactive” in each case.
Consider `COc1c(C)c(OCC=C(C)C)cc2c1CNC2=O`, for which the Potency result in experiment [1], in experiment [2], in experiment [3], in experiment [4], in experiment [5] and in experiment [6] was “inactive” each time.
For `CC1(C)CC2C3=CCC4[C@@]5(C)CC[C@H](OC6OCC(O)C(OC7OC(CO)C(O)C(O)C7O)C6O)C(C)(C)C5CC[C@@]4(C)[C@]3(C)C[C@H](O)[C@@]2(CO)[C@H](OC(=O)c2ccccc2)C1` (stereo partly specified), the Potency result in experiment [1] and in experiment [2] was “inactive” each time. In addition, the activity change, negative = inhibition in experiment [3] is -8.37% [at 11.6 µM]. The activity change, negative = thiol reactive in experiment [4] was 159% [at 11.5 µM]. In addition, the activity, negative = inhibition in experiment [5] was -2.24% [at 11.6 µM]. For the same compound, the redox activity (% of DA3003) in experiment [6] is -2.38% [at 11.5 µM].
`CCOC(=O)COc1ccc2c(c1)C[C@@H](NC[C@H](O)c1cccc(Cl)c1)CC2`: the Potency result in experiment [1], in experiment [2], in experiment [3], in experiment [4], in experiment [5] and in experiment [6] was “inactive” throughout.
Regarding `C=C1CCC2[C@](C)(CCC[C@]2(C)C(=O)O)[C@H]1CC/C(C)=C/C(=O)OC` (stereo partly specified), the Potency entry in experiment [1], in experiment [2], in experiment [3], in experiment [4], in experiment [5] and in experiment [6] was “inactive” in each case.
In the case of `C/C=C/C(=O)OC1/C=C/C(O)C(OC(C)=O)CCC(=O)OC1C` (stereo unspecified), the Potency result in experiment [1], in experiment [2], in experiment [3], in experiment [4], in experiment [5] and in experiment [6] was “inactive” in each case.
As for `COc1cc2c(c(OC)c1O)C(c1ccc(O)cc1)C1C(=O)OC3C(COC(=O)C1=C2)OC(CO)(OC1OC(COC(=O)/C=C/c2ccc(OC4OC(C)C(O)C(O)C4O)cc2)C(O)C(O)C1O)C3O` (stereo unspecified), the Potency result in experiment [1] and in experiment [2] was “inactive” each time. The activity change, negative = inhibition in experiment [3] is -10.6% [at 11.6 µM]. Further, the Potency in experiment [4] is 4.5 µM (active). Besides, the activity, negative = inhibition in experiment [5] is -14.9% [at 11.6 µM]. Moreover, in experiment [6], the redox activity (% of DA3003) is 0.553% [at 11.5 µM].
Turning to `CC1CCC2(C)CCC3(C)C(=CCC4C5(C)CCC(O)C(C)(C(=O)O)C5CCC43C)C2C1C` (stereo unspecified), the Potency result in experiment [1], in experiment [2], in experiment [3], in experiment [4], in experiment [5] and in experiment [6] was “inactive” throughout.
Consider `C/C(=C/CO)CC[C@H]1[C@]2(C)C[C@H](O)CC(C)(C)[C@H]2CC[C@]1(C)O`, for which the Potency entry in experiment [1], in experiment [2], in experiment [3], in experiment [4], in experiment [5] and in experiment [6] was “inactive” each time.
Regarding `COc1cc(C(C)=O)ccc1O[C@@H]1O[C@H](CO[C@@H]2OC[C@@H](O)[C@H](O)[C@H]2O)[C@@H](O)[C@H](O)[C@H]1O`, the Potency entry in experiment [1], in experiment [2], in experiment [3], in experiment [4], in experiment [5] and in experiment [6] was “inactive” each time.
As to `Nc1nc2c(nc(Sc3ccc(Cl)cc3)n2[C@@H]2O[C@@H]3COP(=O)(O)O[C@H]3[C@H]2O)c(=O)[nH]1`, the Potency result in experiment [1], in experiment [2], in experiment [3], in experiment [4], in experiment [5] and in experiment [6] was “inactive” throughout.
For `O=C(OC[C@H]1O[C@H](O[C@H]2CO[C@H](CO)[C@@H](O)[C@@H]2O)[C@H](O)[C@@H](O)[C@H]1O)c1ccccc1`, the Potency entry in experiment [1], in experiment [2], in experiment [3], in experiment [4], in experiment [5] and in experiment [6] was “inactive” in each case.
Take `Cc1ccc(-n2nc(C(C)(C)C)cc2NC(=O)Nc2cc(COc3cccnc3)[nH]n2)cc1`: the Potency entry in experiment [1], in experiment [2], in experiment [3], in experiment [4], in experiment [5] and in experiment [6] was “inactive” throughout.
Turning to `COc1ccc(OC2OC(CO[C@@H]3O[C@@H](C)[C@H](O)[C@@H](O)[C@H]3O)C(O)C(O)C2O)cc1OC` (stereo partly specified), the Potency result in experiment [1], in experiment [2], in experiment [3], in experiment [5] and in experiment [6] was “inactive” in each case. Besides, the Potency in experiment [4] is 2.32 µM (active).
As for `CC1(C)CC[C@]2(C(=O)OC3OC(CO)C(O)C(O)C3O)CC[C@]3(C)C(=CCC4[C@@]5(C)C[C@@H](O)[C@H](OC6OC(C(=O)O)C(O)C(O)C6O)C(C)(C)C5CC[C@]43C)[C@@H]2C1` (stereo partly specified), the Potency result in experiment [1] and in experiment [2] was “inactive” throughout. Also, in experiment [3], the activity change, negative = inhibition was -3.02% [at 11.6 µM]. In addition, the activity change, negative = thiol reactive in experiment [4] is 309% [at 11.5 µM]. For the same compound, in experiment [5], the activity, negative = inhibition was 1.92% [at 11.6 µM]. Besides, the redox activity (% of DA3003) in experiment [6] was 1.95% [at 11.5 µM].
`COc1ccc(C2(O)c3c(ccc4c3OC(C)(CCC=C(C)C)C=C4)NC(=O)C2OC)cc1` (stereo unspecified): the Potency result in experiment [1], in experiment [2], in experiment [3], in experiment [4], in experiment [5] and in experiment [6] was “inactive” in each case.
As to `COc1ccc(CCC(=O)O)c(O[C@@H]2O[C@H](CO)[C@@H](O)[C@H](O)[C@H]2O)c1`, the Potency result in experiment [1], in experiment [2], in experiment [3], in experiment [4], in experiment [5] and in experiment [6] was “inactive” each time.
Consider `CC1(C)CC[C@]2(C(=O)O)[C@H](O)C[C@]3(C)C(=CCC4[C@@]5(C)CC[C@H](O[C@@H]6OC[C@@H](O)[C@H](O)[C@H]6O)[C@@](C)(C(=O)O)C5CC[C@]43C)[C@@H]2C1` (stereo partly specified), for which the Potency entry in experiment [1], in experiment [2], in experiment [3], in experiment [4], in experiment [5] and in experiment [6] was “inactive” each time.
